PLC-beta3 inh – human PLC-beta3 inhibitors, primary screen, biochemical, fluorescence | AID 720704, 2013 | inhibition, % at 12.2 µM | Purified PLC-beta3, fluorogenic substrate | 1-phosphatidylinositol 4,5-bisphosphate phosphodiesterase beta-3 (Homo sapiens), Q01970 | 370,000 compounds, 0.18% hits; in the data active = inhibition above about 11%
KLK7 zymogen act – proKLK7 zymogen activators, primary screen, biochemical, fluorescence intensity. 370,000 compounds, 0.9% hits. activation, % at 7 µM. purified proKLK7, EDANS-DABCYL substrate fluorescence; 100% is mature enzyme control, 0% vehicle. Kallikrein-7 (Homo sapiens), P49862;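 active = activation above the mean of all tested compounds plus 3 SD, computed per campaign excluding outliers beyond control limits, cut at about 13% in these data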
Target sequence (P49862 whole entry, looked up): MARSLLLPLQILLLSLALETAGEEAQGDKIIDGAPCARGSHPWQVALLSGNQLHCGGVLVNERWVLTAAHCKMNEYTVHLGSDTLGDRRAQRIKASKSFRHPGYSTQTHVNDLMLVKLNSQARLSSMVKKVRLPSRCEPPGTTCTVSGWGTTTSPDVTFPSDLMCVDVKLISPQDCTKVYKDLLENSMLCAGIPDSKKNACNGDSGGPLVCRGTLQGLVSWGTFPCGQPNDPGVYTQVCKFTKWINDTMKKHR
sPLA2-III inh – human group III sPLA2 inhibitors, primary screen, biochemical, QFRET, BODIPY PC-A2 liposome substrate. QFRET BODIPY PC-A2 liposome hydrolysis, fluorescence. inhibition, % at 12.2 µM. 370,000 compounds, 0.56% hits;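 active = inhibition above mean plus 3 SD of compounds lying within the high and low control bounds, cut at about 19% in these data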
PLC-gamma1 inh – PLC-gamma1 enzyme inhibitors, primary screen, biochemical, fluorescence, purified enzyme | fluorogenic substrate | inhibition, % at 12.2 µM | 370,000 compounds, 0.84% hits
ADAM10 inh – human ADAM10 inhibitors, primary screen, biochemical, QFRET, HTS | recombinant ADAM10, EDANS/DABCYL FRET peptide cleavage, 3 h | Disintegrin and metalloproteinase domain-containing protein 10 (Homo sapiens), O14672 | inhibition, % at 7 µM | 370,000 compounds, 0.62% hits | AID 720582, 2013;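 active = inhibition above a per-campaign cutoff equal to the mean of compounds falling between control-based bounds plus 3 SD, cut at about 20% in these data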
ADAM17 inh – ADAM17 inhibitors, primary screen, biochemical, QFRET | AID 720648, 2013 | Disintegrin and metalloproteinase domain-containing protein 17 (Homo sapiens), P78536 | recombinant ADAM17, EDANS/DABCYL FRET peptide cleavage | 370,000 compounds, 0.83% hits | inhibition, % at 6.95 µM;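 active = inhibition above the mean of compounds lying between control limits plus 3 SD, set per campaign, cut at about 8.5% in these data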
PLCgamma1 ctr – PLC-gamma1 enzyme inhibitors, counter-screen for PLC-beta3 inhibitor project, biochemical, fluorescence; inhibition, % at 12.3 µM; 3,300 compounds, 3.1% hits; purified PLC-gamma1, fluorogenic substrate; shares compounds with PLC-gamma1 inh
PLCbeta3 conf – PLC-beta3 inhibitor confirmation, biochemical, fluorescence, purified enzyme. 3,300 compounds, 1% hits. inhibition, % at 12.3 µM. AID 743261, 2014. shares compounds with PLC-gamma1 inh. fluorogenic substrate fluorescence; in the data active = inhibition above about 11%
A number is an active result. Compounds with a hit are over-represented: about 3.4% of the library has one in this group of screens. Cut-off read from the data, not from the text of the source, unless noted: active = inhibition above about 9.5%; inactive = the rest.

Screening O=c1c(-c2ccc(O)cc2)coc2c([C@@H]3O[C@H](CO)[C@@H](O)[C@H](O)[C@H]3O)c(O)ccc12 returned PLC-beta3 inh inactive, KLK7 zymogen act inactive, sPLA2-III inh inactive, PLC-gamma1 inh inactive, ADAM10 inh inactive and ADAM17 inh inactive.
CS(=O)(=O)N1CCN(c2ccccc2NC(=O)c2ccc([N+](=O)[O-])o2)CC1 was read as PLC-beta3 inh inactive, KLK7 zymogen act inactive, sPLA2-III inh inactive, PLC-gamma1 inh 9.9, ADAM10 inh inactive, ADAM17 inh inactive, PLCgamma1 ctr inactive and PLCbeta3 conf inactive.
Screening O=C(CSc1ccc(F)cc1)NC(=O)NCc1ccccc1 returned PLC-beta3 inh inactive, KLK7 zymogen act inactive, sPLA2-III inh inactive, PLC-gamma1 inh 10.2, ADAM10 inh inactive, ADAM17 inh inactive, PLCgamma1 ctr inactive and PLCbeta3 conf inactive.
Cc1ccc(-c2nc3cnccn3c2Nc2ccccc2)o1 was read as PLC-beta3 inh inactive, KLK7 zymogen act inactive, sPLA2-III inh inactive, PLC-gamma1 inh inactive, ADAM10 inh inactive and ADAM17 inh inactive.
COc1cc2c(cc1NC(=O)CSc1nnc(-c3cnccn3)n1-c1ccc(C)cc1)oc1ccccc12 was read as PLC-beta3 inh inactive, KLK7 zymogen act inactive, sPLA2-III inh inactive, PLC-gamma1 inh inactive, ADAM10 inh inactive and ADAM17 inh inactive.
O=C(O)CC(Cc1ccc(Cl)cc1)C(=O)Nc1cc(Cl)ccc1Cl (configuration not stated) was read as PLC-beta3 inh inactive, KLK7 zymogen act inactive, sPLA2-III inh inactive, PLC-gamma1 inh 12, ADAM10 inh inactive, ADAM17 inh inactive, PLCgamma1 ctr inactive and PLCbeta3 conf inactive.
For Cn1c(C(O)c2ccc(Cl)cc2)nc(Cl)c1Cl (configuration not stated) the results were PLC-beta3 inh inactive, KLK7 zymogen act inactive, sPLA2-III inh inactive, PLC-gamma1 inh 11.1, ADAM10 inh inactive, ADAM17 inh inactive, PLCgamma1 ctr inactive and PLCbeta3 conf inactive.
Screening COC(=O)C1=C(C)N(Cc2cccc(C(F)(F)F)c2)C(=NCc2ccc3c(c2)OCO3)NC1CCc1ccccc1 (configuration not stated) returned PLC-beta3 inh inactive, KLK7 zymogen act inactive, sPLA2-III inh inactive, PLC-gamma1 inh inactive, ADAM10 inh inactive and ADAM17 inh inactive.
`NC(=O)c1cc(S(=O)(=O)NCCc2ccc(Cl)cc2)cs1` gave PLC-beta3 inh inactive, KLK7 zymogen act inactive, sPLA2-III inh inactive, PLC-gamma1 inh 12, ADAM10 inh inactive, ADAM17 inh inactive, PLCgamma1 ctr inactive and PLCbeta3 conf inactive.
`Cc1c(C(=O)OCC(=O)c2c(N)n(CC(C)C)c(=O)n(C)c2=O)oc2ccccc12` gave PLC-beta3 inh 46.1, KLK7 zymogen act inactive, sPLA2-III inh inactive, PLC-gamma1 inh inactive, ADAM10 inh inactive, ADAM17 inh inactive, PLCgamma1 ctr inactive and PLCbeta3 conf inactive.
Screening COC(=O)[C@H](Cc1ccccc1)NC(=O)[C@H]1C[C@@]2(N3CCCC3)c3ccccc3N(C(=O)OC(C)(C)C)[C@H]2N1C(=O)OC(C)(C)C returned PLC-beta3 inh inactive, KLK7 zymogen act inactive, sPLA2-III inh inactive, PLC-gamma1 inh inactive, ADAM10 inh inactive and ADAM17 inh inactive.

Bioassay records (PubChem)
